Rows were chosen to be rich in hits. Some 5.5% of all compounds tested hit in one or more screens of this group.
Gal4-VP16 FLuc: VP16 counterscreen qHTS for inhibitors of ROR gamma transcriptional activity. 3.5% of 310,000 active. Drosophila S2 Gal4-VP16 UAS-luciferase, luminescence, 20 h. Potency, µM (top dose mostly 53.6 µM), inactives show at the top dose activity, negative = inhibition, usual class: inhibitors;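 further: Gal4-VP16 expression switched on by copper sulfate through the metallothionein promoter; on the % scale 0 is the no-effect control and ±100 the full control effect; nearly all actives have a fitted effect of over 50% in size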
uPA generation: qHTS for Inhibitors of Cell Surface uPA Generation | cell surface uPA generation assay, qHTS | Potency, µM (series often up to 38.3 µM), without a hit: at the top dose activity change, negative = inhibition, actives largely listed as inhibitors | 0.31% of 330,000 active | AID 540303, 2011; active means well fitted inhibition curve with a large enough effect; inconclusive means small, poorly fitted or top-dose-only effect; inactive means no such curve, though single readings can be large or run the other way; tested in mouse RAW 264.7 cells; further: on the % scale 0 is the no-effect control and ±100 the full control effect; nearly all actives have a fitted effect of over 55% in size
Chronic BCR inh: qHTS Assay to Find Inhibitors of Chronic Active B-Cell Receptor Signaling | ABC-DLBCL IkBa-CBG/CBR reporter, luminescence ratio, 4 h | Potency, µM (doses to about 46.1 µM), without a hit: top-dose activity change, negative = inhibition, hits mostly inhibitors | 0.05% of 340,000 active | AID 493014, 2011; active means well fitted inhibition curve with a large enough effect in the signal ratio, with a control signal flat, not every such curve was filed as active; inconclusive means small, poorly fitted or top-dose-only effect, or effect the other way, or a change in a side signal; the % refers to the signal ratio;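 further: plate controls were basal doxycycline-induced cells for no effect and cells given 10 µM MG132 for full effect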
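Compounds up to 46 uM were incubated four hours with TMD8 cells whose green CBG68 luciferase is fused to IkappaBalpha; red CBR luminescence normalised the signal, and concentration-effect curves were fitted to fusion, red and ratio data.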
a7 integrin act: qHTS for Activators of Integrin-Mediated Alleviation for Muscular Dystrophy | 0.064% of 350,000 active | alpha7betagal myoblasts, beta-gal FDG fluorescence, 48 h | Potency, µM (titrated, usually from 38.3 µM), for the others: at the top dose activation, usual class: activators;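 further: 100% = response of the positive control SU9516; nearly all actives have a fitted effect of over 60% in size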
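alpha7betagal+/- myoblasts (passage 13, 250/well) treated 48 h at 37C with compounds at 1:260 dilution of DMSO stock. Lysed, then beta-galactosidase activity read as FDG fluorescence (ex 480/em 540) after 30 min, with pre-read for autofluorescence.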
RORg inh: qHTS for inhibitors of ROR gamma transcriptional activity. 5.4% of 310,000 active. Drosophila S2 Gal4-RORgamma UAS-luciferase reporter, 20 h. Nuclear receptor ROR-gamma (Mus musculus), P51450. Potency, µM (top dose mostly 53.6 µM), for inactives: at the top dose activity change, negative = inhibition, actives largely listed as inhibitors; further: on the % scale 0 is the no-effect control and ±100 the full control effect; nearly all actives have a fitted effect of over 60% in size
Target sequence (P51450 whole entry, looked up, the tested form may be a part): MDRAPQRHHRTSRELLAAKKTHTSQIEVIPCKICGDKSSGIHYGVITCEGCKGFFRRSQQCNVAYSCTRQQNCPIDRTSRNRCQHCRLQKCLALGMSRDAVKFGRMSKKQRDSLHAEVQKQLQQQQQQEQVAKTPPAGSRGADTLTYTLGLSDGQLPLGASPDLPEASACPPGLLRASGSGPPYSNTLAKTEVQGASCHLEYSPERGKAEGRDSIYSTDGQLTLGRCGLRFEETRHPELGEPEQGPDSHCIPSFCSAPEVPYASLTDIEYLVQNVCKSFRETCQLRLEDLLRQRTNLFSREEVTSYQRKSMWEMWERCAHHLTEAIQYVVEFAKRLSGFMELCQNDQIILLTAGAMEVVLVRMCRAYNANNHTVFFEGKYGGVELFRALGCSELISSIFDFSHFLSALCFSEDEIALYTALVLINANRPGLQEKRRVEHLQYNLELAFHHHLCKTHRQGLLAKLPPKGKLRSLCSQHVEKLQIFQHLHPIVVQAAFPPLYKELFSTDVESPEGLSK
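Luminescence from a UAS-regulated Photinus luciferase reporter in stably transfected Drosophila Schneider cells is measured; decreased signal marks ROR gamma inhibition. Fusion expression is induced by 700 uM copper sulfate for 20 hr.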
Mito fusion act: qHTS Assay for Small Molecule Inhibitors of Mitochondrial Division or Activators of Mitochondrial Fusion. S. cerevisiae fusion-defective mutant growth rescue, CellTiterGlo 48 h. Potency, µM (series often up to 46.1 µM), for the others: at the highest dose growth rescue (activation), actives largely listed as activators. 0.23% of 320,000 active; further: % of control where 0% means no effect; nearly all actives have a fitted effect of over 45% in size
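S. cerevisiae fusion-defective temperature-sensitive mutants (e.g. fzo1-1, mgm1-5) grown 48 h at 37C in YPEG (ethanol/glycerol non-fermentable) medium with 23 nl compound per well; growth rescue read as CellTiterGlo luminescence.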
The depositor's hits bear a star; ? = inconclusive; · = no result shown; [ ] = remark or other dose. Unless noted, the call rests on the fitted dose curve; in most records, active means well fitted curve in the direction sought with a large enough effect; inconclusive means small, poorly fitted or top-dose-only effect, or another doubt; inactive means no such curve, though single readings can be large; an effect the other way counts as inactive or inconclusive. Potency means the concentration at half of the fitted maximal effect.

SMILES | Gal4-VP16 FLuc | uPA generation | Chronic BCR inh | a7 integrin act | RORg inh | Mito fusion act
CCC(C)NC(=S)N(CCc1ccccc1)Cc1cc2cc(OC)c(OC)cc2[nH]c1=O (stereo unspecified) | ? | -7% | 0% | -10% | -45% | 2%
CCc1ccc(-c2cc(C(=O)N/N=C/c3ccccn3)[nH]n2)cc1 | ? | -6% | ? | 9% | 13µM* | -9%
Cc1ccc(N2CCN(C(=O)c3nn(C)c4c3CS(=O)(=O)c3ccccc3-4)CC2)c(C)c1 | -20% | 9% | 6% | -18% | 34% | 11µM*
Oc1ccc(N=Nc2ccc(Br)cc2)c(O)c1 | ? | -28% | ? | 15% | ? | -10%
Oc1ccccc1C(Nc1nccs1)c1ccc2cccnc2c1O (stereo unspecified) | 5µM* | 5% | ? | -40% | ? | 4%
O=C(Nc1ccccc1F)Nc1ccccc1Br | ? | -11% | ? | 29% | 31% | 4%
COc1ccc(N=Nc2ccc(O)c3ncccc23)cc1 | ? | ? | ? | -50% | 0.13µM* | 7%
O=C(c1ccco1)N1CCC2(CC1)CCN(c1cccc(-c3ccccc3)c1)CC2 | 12% | · | · | · | 22% | ·
CC(C)CC(=O)NCc1ccc2[nH]c3c(c2c1)CCCC3 | -22% | 2% | 4% | -11% | 45% | 2%
COc1ccc(C(=O)CC(=O)C(=O)Nc2ccccc2OC)cc1 | 4.5µM* | -14% | -4% | -20% | 5.6µM* | 1%
CCCCC[C@H](O)/C=C/C=C\C=C\[C@@H](O)C/C=C\CCCC(=O)O | -10% | · | · | · | 7% | ·
O=C(NC(=S)NCc1ccccc1)c1ccc2c(c1)OCO2 | 11µM* | 0% | 15% | -15% | 7.9µM* | ?
CCCOc1ccc(CCc2n[nH]c(=S)n2-c2ccccc2)cc1 | -18%[10 µM] | 0% | 0% | 2% | 2.8µM* | 1%
CC(=O)Nc1nc2ccc(NC(=O)c3ccco3)cc2s1 | 10% | -8% | -22% | 28% | 3% | 8%
C[C@@H](CO)NC(=O)c1ccc2c3n(nc2c1)-c1ccc(Cl)cc1CO3 | -6% | 4.5µM* | 0% | -11% | -36% | -14%
COc1ccc(C(=O)/C=C2\C(=O)Nc3ccc(Br)cc32)cc1 | · | -10% | · | -51% | · | ·
Fc1ccc2nc3n(c2c1F)CCCCCC3 | -21% | 2% | -2% | 16% | 11µM* | -1%
COc1cccc(C2CCCN2Cc2nc(CCC(C)C)no2)c1 (stereo unspecified) | -16% | 29% | 1% | 0% | -26% | -1%
CCC(CO)n1c(=S)[nH]c2cc(OC)c(OC)cc2c1=O (stereo unspecified) | ? | ? | -5% | -2% | 11µM* | -2%
Cc1ccc(O)c(NC(=S)NC(=O)c2ccc(-c3ccc(Cl)cc3)o2)c1 | · | 3% | · | -40% | · | ·
Cc1ccc(S(=O)(=O)N2CCOCC2)cc1C(=O)NC(=S)N1CC(C)CC(C)C1 (stereo unspecified) | 5µM* | -12% | -20% | -12% | 1.6µM* | -3%
CCOC(=O)c1c(C)[nH]c(C(=O)OCC(=O)Nc2cc(Cl)ccc2OC)c1C | -8% | · | 10% | -7% | 41% | -2%
CNc1sc(C(=O)c2ccc(F)cc2)c(N)c1-c1nc2ccccc2s1 | ? | · | ? | -13% | 10µM* | 7%
CCOc1ccc(OCc2cccc(C(=O)O)c2)cc1 | ? | · | ? | -4% | 1.6µM* | 4%
COCC(=O)N1CCC2(CC1)CCN(c1ccccc1)CC2 | 15% | · | · | · | 1% | ·
O=[N+]([O-])c1ccc(/C=C/c2ccc3ccccc3n2)cc1 | ? | -19% | ? | -16% | ? | -1%
Cn1c(/C(C#N)=C/c2ccc(O)cc2)nc2ccccc21 | -10% | ? | ? | -2% | 44% | -1%

High-throughput results from PubChem BioAssay.
